We go through 32 molecules from the supplement of paper PMC12632987.

For one test, the target named is UCHL1, P09936. The test is described as follows: median log2 fold change of GCK-ALFA target abundance (FLAG IP / Myc IP barcode read proportion) (log2 ratio); each designed protein is fused to an ALFA-tag nanobody in HEK293 cells to bring the named protein to FLAG-tagged glucokinase (GCK); Myc marks an untargeted standard; higher = target protein stabilised (more abundant). The note with it: target protein: 3xFLAG-MCP-GCK-ALFA reporter; HEK293 landing pad (RPLP). The method in brief:
(§1)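 HEK293 landing-pad cells received a recombined binder library fused to the ALFA nanobody and were induced with 2 μg mL^−1 doxycycline, then transfected with a plasmid encoding a FLAG-tagged target and a Myc-tagged standard. Lysates were collected after 48 h for anti-FLAG and anti-Myc immunoprecipitation, and the circular RNA barcodes were reverse transcribed, amplified and sequenced. Target abundance for each binder is the median log2 ratio of FLAG to Myc barcode read proportions. Barcodes had to reach a proportion of at least 10^−7 in both replicates, each binder needed at least 3 barcodes per replicate, a pseudocount of 10^−6 was applied, and the two replicates were pooled.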

The target in another test is T1, USP38, Q8NB14.
T1 chain: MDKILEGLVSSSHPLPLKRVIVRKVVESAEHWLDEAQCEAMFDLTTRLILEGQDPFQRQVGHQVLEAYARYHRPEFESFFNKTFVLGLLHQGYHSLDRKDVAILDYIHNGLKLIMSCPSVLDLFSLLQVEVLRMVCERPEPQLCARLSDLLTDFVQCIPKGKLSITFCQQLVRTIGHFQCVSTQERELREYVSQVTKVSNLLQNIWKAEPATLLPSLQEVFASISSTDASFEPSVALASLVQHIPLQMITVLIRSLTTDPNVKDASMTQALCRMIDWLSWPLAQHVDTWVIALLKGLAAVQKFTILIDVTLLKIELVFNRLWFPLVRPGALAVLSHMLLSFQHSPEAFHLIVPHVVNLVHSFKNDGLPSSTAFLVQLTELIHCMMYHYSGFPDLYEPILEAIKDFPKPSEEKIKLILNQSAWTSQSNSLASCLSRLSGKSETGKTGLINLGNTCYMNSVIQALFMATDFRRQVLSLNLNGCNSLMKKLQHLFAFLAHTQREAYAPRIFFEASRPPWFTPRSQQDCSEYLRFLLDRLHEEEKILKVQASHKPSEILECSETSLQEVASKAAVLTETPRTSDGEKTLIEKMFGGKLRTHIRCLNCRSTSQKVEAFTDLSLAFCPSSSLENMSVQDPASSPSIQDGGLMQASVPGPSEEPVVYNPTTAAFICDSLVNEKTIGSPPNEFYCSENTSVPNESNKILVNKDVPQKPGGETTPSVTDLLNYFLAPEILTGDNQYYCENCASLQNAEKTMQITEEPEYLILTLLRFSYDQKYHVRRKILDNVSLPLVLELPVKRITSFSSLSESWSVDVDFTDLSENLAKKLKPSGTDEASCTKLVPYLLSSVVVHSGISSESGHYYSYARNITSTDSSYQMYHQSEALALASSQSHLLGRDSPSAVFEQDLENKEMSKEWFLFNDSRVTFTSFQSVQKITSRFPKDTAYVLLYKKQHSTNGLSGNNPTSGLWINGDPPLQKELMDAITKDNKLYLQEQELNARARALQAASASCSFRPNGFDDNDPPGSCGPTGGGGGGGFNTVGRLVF
The test is described as above. The note with it: target protein: 3xFLAG-MCP-GCK-ALFA reporter; HEK293 landing pad (RPLP). The procedure, abridged: as §1

UCHL1, P09936, sequence (P09936 whole entry, looked up, the tested form may be a part): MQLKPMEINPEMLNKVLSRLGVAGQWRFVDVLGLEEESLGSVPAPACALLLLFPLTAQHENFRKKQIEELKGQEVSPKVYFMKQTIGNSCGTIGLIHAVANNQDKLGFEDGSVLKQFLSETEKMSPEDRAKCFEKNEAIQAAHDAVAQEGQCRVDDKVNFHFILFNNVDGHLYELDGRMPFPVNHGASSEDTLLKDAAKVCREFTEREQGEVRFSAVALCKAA

B1: uchl1_89_7594 (protein)
chain: EEERLAAARAYLRRVLAETRARVEAILARLGRPDPALVAAAEAIFEAAELAIEEPERAEEYVARAEEAARQLVELAPPEYRADFRMALGRLINRLRGYAA
For the molecule B1, the “median log2 fold change” value with UCHL1, P09936 is 0.173.

B2: usp_38_diff_out_13_43_64 (protein)
chain: LREKAEKALAEADAALGRAYAVSRELRDKMREVNPEDAKKLLKARKKLDEVGNALADARAALETAMILGEGVEEAIPKVQAAVAKLKAAIEEAEKLLKEV
In the case of B2, in the test with USP38, Q8NB14, the “median log2 fold change” value was -0.253.

B3: usp_38_diff_out_13_43_66 (protein)
chain: LEEEAEKVLKELDETLGEIYNLSLELRDKIRESDPETAKKLVEIKKRLDEVGNELADARRDLEIALISGEGLEEAIKKGKEKIEKAKKTIKEAKEELEKL
For B3, the “median log2 fold change” value in the test with USP38, Q8NB14 is 0.341.

B4: usp_38_diff_out_13_133_56 (protein)
chain: SMAEKKREEAKKLLEETKKKVEKLLEEAEKALKEGDVEKAWEKVGEAAGTLLKARDELTDLTEDDPELRKEVLKELKKLEEKLNKLIDKVEKALREEFLK
B4: the “median log2 fold change” value with USP38, Q8NB14 is -0.0894.

B5: usp_38_diff_out_13_133_62 (protein)
chain: SAAEERRKEALKELEETEKKIEELLKKAKEALKEGKIEEAEKYVGEAAGLILKARSDLMAKTKDDPELRKEILKRLKELEKKLNELIDEVNEALKKKFLE
On to B5, for which the “median log2 fold change” value with USP38, Q8NB14 worked out at 0.147.

B6: uchl1_89_7590 (protein)
chain: EEAKAKAARARLERVLAATEAALRRLLARLGAPDPALVAALDALLAAARAALADPATAAAHLAAAEAAARRLVELAPPEVRASVRLATGRLVNALRGYVA
With B6, the “median log2 fold change” value with UCHL1, P09936 is -0.00562.

B7: usp_38_diff_out_13_133_55 (protein)
chain: AAAEAARAEAEALLAETEKRVEELLKKAKEALKAGDVETAEKYVGEAAGTLLEARDRLSDLTADDPELRREVLKRLKELEEKLNELIDEVEKALREEFLK
On to B7, for which the “median log2 fold change” value with USP38, Q8NB14 came to 0.299.

B8: usp_38_diff_out_13_133_52 (protein)
chain: AEEEEELKRRKEEFDKLIAEARKAIKDAKAALAAGDLDAAWAAAGKAAGLLMKAREHRTEKLRDDPELYEEAKKKLDEVEKELNEVIDAIVAAERERFLA
Regarding B8, the “median log2 fold change” value with USP38, Q8NB14 was 0.302.

B9: usp_38_diff_out_11_94_49 (protein)
chain: DEEIETNLFLMRYQFSQIVDLALTIDRETAAKVLRLANEAMEILKSGGPLEEVNKKLEEIKKVFNEAAAKSKENTEKLTAEANALLEKAKEYAEKAIKLR
For the molecule B9, the “median log2 fold change” value with USP38, Q8NB14 came out at 0.33.

B10: usp_38_diff_out_13_133_58 (protein)
chain: SAAEERRKKALERLEEAEKKVEELLKKAEEALKEGKIEEASKYVGEAAGIIVKTRSDLMALTKDDPELRKEILKRLKELEKKLNELIDKVVEAEKKKFLA
B10: the “median log2 fold change” value with USP38, Q8NB14 came to 0.217.

B11: usp_38_diff_out_10_51_3 (protein)
chain: SREEEAERLLEEMEELVEKIKTSDLKTATAYFYQLINLTARLEALDPSYAERALELLKEAAKELLEKGGDKEDIIFALRFKAAATGSKVLEKAAEYVEKL
With B11, the “median log2 fold change” value in the test with USP38, Q8NB14 was 0.18.

B12: usp_38_diff_out_10_51_2 (protein)
chain: SVEEAREEIEELLEEVEEVFKTGSLDEQLRAGLNALNRLREIALEYPEVEEEVIEAMVRIVELAKPNPELYEDMKFAARFKAATVNDEVAERVRERIDAL
As to B12, the “median log2 fold change” value with USP38, Q8NB14 turned out to be 0.0864.

B13: usp_38_diff_out_13_133_51 (protein)
chain: AAKEEALAAAQARFDALLADAQAAIDAAEAALAAGDLDAAWAAVGRAAGLLREAREHRTRELRDDPAAYAAAQARLDAVEKRLNAVIDRVAAAERARFLA
For the molecule B13, the “median log2 fold change” value in the test with USP38, Q8NB14 worked out at 0.142.

B14: uchl1_89_7592 (protein)
chain: DAARLAAARARLRRVLERTRARVEAIIARLGRPDPAMVAAAEAVFAAAERAIADPARAAEWVARAEAAARELVALAPPEYRSDFRMALGRLVNALLGYAA
With B14, the “median log2 fold change” value with UCHL1, P09936 is -0.157.

B15: uchl1_89_7593 (protein)
chain: EEARLAAARAKLREVLARTRAAVEAILARLGEPRPELVALLDAIFEAAEKAIADPAKAEEYVEKAEAAAREFVELAPEEFRSDFRMALGRLINRLLGYAA
Turning to B15, in the test with UCHL1, P09936, the “median log2 fold change” value worked out at 0.0394.

B16: uchl1_89_7595 (protein)
chain: AAERAAAARARLRRVLAATRAELDRLVARMGERDPELLAALEAFFAAAEAALADPSTAAAALAAAEAAAKRAVELAPERYRASFRLALGRLLNALRGYVA
With B16, the “median log2 fold change” value with UCHL1, P09936 was -0.1.

B17: usp_38_diff_out_13_133_61 (protein)
chain: SAMEERRKEAREELEKAKKEIEELLKKAEEALKEGDIETAEKYVGEAAGLILDTRSDLMERTKDDPELRKEILKELKELEKKLNELIDKVVKAREEEFLK
In the case of B17, the “median log2 fold change” value with USP38, Q8NB14 amounted to 0.145.

B18: usp_38_diff_out_13_133_54 (protein)
chain: AAAEARREEARRLLEEAEKEIEKLLKEAEKALEEGNIDKAYEYVAKAAGLLLETRDRLFDLTRDDPELRREVLKRLKELEKKLNELIDKVEAAERERFLA
As to B18, the “median log2 fold change” value with USP38, Q8NB14 was -0.102.

B19: usp_38_diff_out_13_93_69 (protein)
chain: EREERAEEIVERVERLGEELLKELEAAAADPSTTIEELLDLYSELVRRLVTATQAALAEARELGDEETVERILEISNETLLRLSELTTEALTAKAEAEAA
As for B19, the “median log2 fold change” value in the test with USP38, Q8NB14 was -0.38.

B20: usp_38_diff_out_13_133_60 (protein)
chain: SAAEERRAEARRRLEEAEERVKALLKEAKAALKAGKIDEARKKVGEAAGVIVDTRSDLMALTRDDPELRREILKRLKELEKELDKLIDEVVKAEEEAFLA
Turning to B20, the “median log2 fold change” value with USP38, Q8NB14 was -0.0799.

B21: usp_38_diff_out_13_133_63 (protein)
chain: SAAEERRAAARARLDAAVAEVERLLEEARRALEEGDVERAERYVGEAAGVLVRTRSELMALTRDDPELRREILRRLKELERRLEELIDEVEAARREAFLA
As to B21, in the test with USP38, Q8NB14, the “median log2 fold change” value came out at 0.0626.

B22: usp_38_diff_out_13_43_65 (protein)
chain: LREEAEKALAEADKALGEAYKLSQEIRDKIRESDPETAKKLVKLRKELDDAGNALADARVALELALHSGEGVEEAIAATRAAIAALKKKIAEAKKELAAL
In the case of B22, in the test with USP38, Q8NB14, the “median log2 fold change” value was 0.148.

B23: uchl1_89_7596 (protein)
chain: EEERRAAARARLRRVLAATRAKLEELIARMGERDPELLAELEAFFAAAEAALEDPETAEAALAAAEEHAVRAVELAPEEYRASFRLALGRLLNALLGYVA
B23: in the test with UCHL1, P09936, the “median log2 fold change” value was -0.537.

B24: uchl1_89_7589 (protein)
chain: AAAREAAARARLEAVLAKTRAELERLLARLGAPDPEMVAALEALFDAARRALADPETAEAALAETEAAARRLVELAPEEVRASVRLAVGRLVIALEGYRA
On to B24, for which the “median log2 fold change” value with UCHL1, P09936 was found to be 0.16.

B25: usp_38_diff_out_10_51_1 (protein)
chain: SVEEAKKRIEELMKEVEEVFKTGSDGEILRKSLNALNELTEIAKEYPEVKEEVIEAMVRIVELTKPNPELYEDMTFAARFKAATVSDEVAEKVREKIAAL
For B25, in the test with USP38, Q8NB14, the “median log2 fold change” value is 0.235.

B26: uchl1_89_7591 (protein)
chain: EAERLERARAHLREVLARTRERVEAIIARLGEPDPALVAARERVFAAAERAIADPARAAEYVAEAEAAARELVALAPPEFRSDFRMALGRLINRLLGYAA
In the case of B26, in the test with UCHL1, P09936, the “median log2 fold change” value was 0.0711.

B27: usp_38_diff_out_13_133_59 (protein)
chain: SAAEERRREAERRLAEAERRIRELLEKAKKALEEGDIDEAERYVGEAAGIILRTRSDLMALTRDDPELRRRILRRLKELEEELNELIDEVVEAEKKRFLA
Take B27: the “median log2 fold change” value with USP38, Q8NB14 came to 0.136.

B28: uchl1_89_7588 (protein)
chain: EEERRRAARERLERVLAATRARLEALLARLGEPDPALVAALEALFAAARRALEDPATAAEALAAAEAAARRLVELAPPEVRASVRLAVGRLVNRLRGYVA
Consider B28, for which the “median log2 fold change” value in the test with UCHL1, P09936 was -0.164.

B29: usp_38_diff_out_13_133_53 (protein)
chain: AAAEARRARALALLEEAEARVEKLIKEAEKALKEGKIDEARKYVAEAAGTLLRTRDELFDLTADDPELRREVLRRLKELTKRLDKVIDKVEKAERERFLA
On to B29, for which the “median log2 fold change” value in the test with USP38, Q8NB14 was determined as 0.000412.

B30: usp_38_diff_out_13_93_67 (protein)
chain: DKEEEAKKLLEELKKFAEEKLKELEKLAKDPSVTIEELLEKYSELVSELITKHNEVKKKLDELGDEKTKKEATKITNEALLRMSEITTEALTRKQEEAEA
Take B30: the “median log2 fold change” value with USP38, Q8NB14 was determined as 0.158.

B31: usp_38_diff_out_13_133_57 (protein)
chain: SAAEERRAEARARLAETEAEVEKLLKEAKAALKAGDIDEAEKKVGEAAGLILEARSDLFALTRDDPELRREIRRRLKELEKELDKLIDEVVEARKKEFLA
As for B31, the “median log2 fold change” value with USP38, Q8NB14 worked out at 0.0932.

B32: usp_38_diff_out_13_133_50 (protein)
chain: SMEEEEKKEALKKFEELIKEAREAIEKAKKALEEGDLDKAWEYLGKAAGLLMEARELRTRELRDDPELYKEAKKKLEEVEKELNEVIDKVVEAEEKAFLA
Consider B32, for which the “median log2 fold change” value with USP38, Q8NB14 worked out at 0.322.
